From PubChem BioAssay (NCATS)
Values joined by “and” are separate entries in the source; they are usually repeats but may differ in a detail not shown here. Identical values can stand only once. Results filed as inconclusive are left out. Active and inactive are the calls of the source. Calls follow the shape of the dose curve; as a rule, active = well fitted curve in the direction sought with a large enough effect; inconclusive = small, poorly fitted or top-dose-only effect, or another doubt; inactive = no such curve, though single readings can be large; an effect the other way counts as inactive or inconclusive.

How the values were obtained:
[1] = qHTS to identify inhibitors of the type 1 interferon - major histocompatibility complex class I in skeletal muscle: primary screen against the NCATS LOPAC collection (AID 1347405);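 also: human myoblasts with HiBiT tag on endogenous HLA-B stimulated by IFN-beta; lytic HiBiT luminescence reporting HLA-B protein level; % is scaled to controls: 0 for no effect and ±100 for the full control effect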
Outline: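 IFN-beta-stimulated (4 ng/ml) HLA-B HiBiT knock-in myoblasts, compound-treated 24 hrs up to 46 uM final; signal via LgBiT complementation and furimazine luminescence.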

[2] = qHTS to identify inhibitors of the type 1 interferon - major histocompatibility complex class I in skeletal muscle: primary screen against the NCATS Pharmaceutical Collection (AID 1347407);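 also: luminescence of HiBiT knocked into endogenous HLA-B as interferon-induced MHC class I level; % is scaled to controls: 0 for no effect and ±100 for the full control effect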
Outline: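 Compounds […] were added to CRISPR-engineered HLA-B-HiBiT C25cl48 human myoblasts with 4.0 ng/ml IFN-beta. After 24 hrs at 37 C, cells were lysed and HiBiT luminescence measured.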

[3] = qHTS for inhibitors of adenylyl cyclases using a fission yeast platform: a pilot screen against the NCATS LOPAC library (AID 1347410);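 also: plate controls were DMSO vehicle for no effect and DPI positive control for full effect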
Outline: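 GFP from fbp1-GFP reporter, read by Acumen laser cytometry, indicates AC inhibition in fission yeast expressing AC9, GNAS and PDE4D2. Cells grown 18 h in the dark at 30C with compounds, final up to 57 uM.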

[4] = qHTS to identify inhibitors of the type 1 interferon - major histocompatibility complex class I in skeletal muscle: primary screen against the NCATS Mechanism Interrogation Plate v5.0 (MIPE) Libary (AID 1347411); also: nearly all actives have a fitted effect of over 65% in size; also: potency is read from the fitted curve at half-maximal effect
Outline: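 IFN-beta-driven (4 ng/ml) HLA-B-HiBit expression in CRISPR-tagged C25cl48 myoblasts; compounds 11-pt, 1:3, max 46 uM, 24 hr exposure; lytic NanoLuc complementation luminescence.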

[5] = biological target: Protein phosphatase 1D (Homo sapiens) (UniProt O15297); assay: RapidFire Mass Spectrometry qHTS Assay for Modulators of WT P53-Induced Phosphatase 1 (WIP1) (AID 1347424);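 also: amount of dephosphorylated VEPPL-S-QETFS peptide product formed by WIP1; series mostly up to about 63 µM; plate controls were DMSO wells for no effect and GSK830371 inhibitor control at 10 µM for full effect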
Chain of Protein phosphatase 1D (Homo sapiens) (O15297 whole entry, looked up): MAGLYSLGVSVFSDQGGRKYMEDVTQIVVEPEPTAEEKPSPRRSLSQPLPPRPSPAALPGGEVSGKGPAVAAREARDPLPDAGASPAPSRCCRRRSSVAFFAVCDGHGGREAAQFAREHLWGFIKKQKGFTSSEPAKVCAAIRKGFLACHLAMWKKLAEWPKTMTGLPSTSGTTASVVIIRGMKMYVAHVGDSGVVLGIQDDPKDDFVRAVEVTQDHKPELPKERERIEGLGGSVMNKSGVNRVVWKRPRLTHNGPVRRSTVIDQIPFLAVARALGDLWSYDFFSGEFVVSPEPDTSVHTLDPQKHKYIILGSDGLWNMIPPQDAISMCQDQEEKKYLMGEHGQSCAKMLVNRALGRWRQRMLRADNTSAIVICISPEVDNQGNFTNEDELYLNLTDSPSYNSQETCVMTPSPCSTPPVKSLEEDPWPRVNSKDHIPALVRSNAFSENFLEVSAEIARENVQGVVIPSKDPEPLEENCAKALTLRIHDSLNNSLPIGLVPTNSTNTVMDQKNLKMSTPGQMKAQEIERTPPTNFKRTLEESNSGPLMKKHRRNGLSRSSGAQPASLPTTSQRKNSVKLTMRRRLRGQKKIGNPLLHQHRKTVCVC
Outline: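 RapidFire mass spectrometry measured dephosphorylated peptide after 5 min room-temperature reaction of 2 uM VEPPL-pS-QETFS with 10 nM WIP1 (50 mM Tris-HCl pH 7.5, 30 mM MgCl2, 0.1 mM EGTA, BSA), following 1 hr compound preincubation; 1 uM isotope-labelled product standard.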

[6] = biological target: Protein phosphatase 1D (Homo sapiens) (UniProt O15297); assay: Rhodamine-PBP qHTS Assay for Modulators of WT P53-Induced Phosphatase 1 (WIP1) (AID 1347425); also: % of control where 0% means no effect
Outline: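 WIP1 (5 nM final) was preincubated with compound for 1 hour at room temperature. It then dephosphorylated 10 uM VEPPL-pS-QETFS peptide in Tris-HCl pH 7.5 with 30 mM MgCl2. Released Pi was detected by 10 uM Rh-PBP fluorescence (ex 525/em 598 nm) read at 1-min intervals for 11 min, as delta f1 - f0.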

[7] = Validation qHTS assay for inhibitors of Activation Induced Cytidine Deaminase (AID): UDG Counterscreen signal (AID 1347427); also: 0% is about no effect
Outline: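 Fluorescence at 560 nm excitation, 665 nm emission reports UDG signal after 250 mM NaOH (2x) addition and 30 min. Enzymes (AID 1 uM, UDG 2 U/mL, at 4/3x) preincubated 10 min with compound, then 4 h with 4x 250 nM DJC20/DJC23 substrate at room temperature.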

[8] = biological target: Single-stranded DNA cytosine deaminase (Homo sapiens) (UniProt Q9GZX7); assay: Validation qHTS assay for inhibitors of Activation Induced Cytidine Deaminase (AID): AID signal (AID 1347429); also: % is scaled to controls: 0 for no effect and ±100 for the full control effect
Chain of Single-stranded DNA cytosine deaminase (Homo sapiens) (Q9GZX7 whole entry, looked up): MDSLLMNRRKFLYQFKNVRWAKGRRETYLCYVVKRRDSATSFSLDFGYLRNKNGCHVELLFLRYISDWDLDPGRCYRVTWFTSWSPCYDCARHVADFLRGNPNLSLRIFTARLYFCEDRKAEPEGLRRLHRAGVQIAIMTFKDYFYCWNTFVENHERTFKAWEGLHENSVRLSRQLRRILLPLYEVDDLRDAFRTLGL
Outline: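 Compounds (up to 114 uM final) are tested against AID plus UDG using DJC20/DJC23 FRET substrate. Reactions incubate 4 hr at room temperature, receive NaOH for 30 min, and are read at Ex 540/Em 590 nm.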

[9] = Primary qHTS for inhibitors of La Crosse Virus (LACV) - induced cell death in SH-SY5Y cells (AID 1508616);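 also: top concentration of the series differs between compounds; 0% = infected DMSO wells and 100% = uninfected DMSO wells; higher means more rescue of cells from virus-induced death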
Outline: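 Screening measures cell viability in LACV-infected SH-SY5Y cultures. Compound was added before virus (0.01 MOI), and ATP was detected by luminescence 6 days later.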

[10] = biological target: Calcium and integrin-binding protein 1 (Homo sapiens) (UniProt Q99828); assay: Validation qHTS for Identification of Calcium Integrin Binding protein 1 (CIB1) Competitor (AID 1508618); also: % is scaled to controls: 0 for no effect and ±100 for the full control effect
Chain of Calcium and integrin-binding protein 1 (Homo sapiens) (Q99828 whole entry, looked up): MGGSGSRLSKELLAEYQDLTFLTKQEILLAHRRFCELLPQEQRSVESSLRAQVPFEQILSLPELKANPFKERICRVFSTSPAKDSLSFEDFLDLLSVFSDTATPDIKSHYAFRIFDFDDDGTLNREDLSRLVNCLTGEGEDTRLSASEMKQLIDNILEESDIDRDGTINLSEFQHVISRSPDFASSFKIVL
Outline: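 Fluorescence polarization with 1 uM CIB1-GST and 100 nM FITC-alphaIIb peptide in HEPES pH 7.4, NaCl, 5 mM CaCl2, Tween20. Compounds at up to 114 uM final, preincubated with protein 15 min; read after 15 min more at RT.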

[11] = biological target: Calcium and integrin-binding protein 1 (Homo sapiens) (UniProt Q99828); assay: Primary qHTS for Identification of Calcium Integrin Binding Protein 1 (CIB1) Competitor (AID 1508620)
Outline: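 CIB1-GST (1 uM final) and compound incubated 15 min at room temperature before adding FITC-alphaIIb peptide tracer (100 nM final). Competition for binding read by fluorescence polarization (ex 480, em 540) after another 15 min at room temperature.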

[12] = Confirmatory qHTS for small molecule stabilizers of the endoplasmic reticulum resident proteome: Secreted ER Calcium Modulated Protein (SERCaMP) assay (AID 1508628); also: nearly all actives have a fitted effect of over 40% in size; also: potency is read from the fitted curve at half-maximal effect
Outline: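 GLuc-SERCaMP-expressing SH-SY5Y cells, pretreated 16 h with compound, are challenged with thapsigargin to empty ER calcium stores; after 4 h, coelenterazine is added directly to the medium and luminescence is imaged.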

[13] = Primary qHTS for small molecule stabilizers of the endoplasmic reticulum resident proteome: Secreted ER Calcium Modulated Protein (SERCaMP) assay (AID 1508630); also: % is scaled to controls: 0 for no effect and ±100 for the full control effect
Outline: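 The SH-SY5Y reporter protocol was run at 3 concentrations up to 38.3 uM (primary) or 11 concentrations (follow-up): 16 h compound, 100 nM thapsigargin for 4 h, then extracellular luciferase luminescence.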

[14] = Cell Viability qHTS for small molecule stabilizers of the endoplasmic reticulum resident proteome (AID 1508629); settings: cell viability counter-screen, 100 nM thapsigargin for final 4 h
[15] = biological target: Calcium and integrin-binding protein 1 (Homo sapiens) (UniProt Q99828); assay: Confirmatory qHTS for Identification of Calcium Integrin Binding Protein 1 (CIB1) Competitor (AID 1508617); settings: CIB1 binding competition assay, biochemical qHTS; also: potency is read from the fitted curve at half-maximal effect; nearly all actives have a fitted effect of over 65% in size
Outline: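 FP competition: CIB1-GST (1 uM final) in 5 mM HEPES pH 7.4, 125 mM NaCl, 5 mM CaCl2, 0.01% Tween20 preincubated 15 min RT with compounds (up to 114 uM), then FITC-alphaIIb peptide (100 nM), 15 min RT; Ex 480/Em 540.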

CC(C)NCC(O)c1ccc(O)c(O)c1 (centres undefined)
inactive: Potency [1] | Potency [2] | outcome [3] | Potency [4] | Potency [5] | outcome [6] | Potency [7] | Potency [8] | Potency [9] | Potency [10] | Potency [11] | Potency [12] | Potency [13]

CN(C)CCC=C1c2ccccc2C=Cc2ccccc21
inactive: Potency [1] | Potency [2] | outcome [3] | Potency [4] | Potency [5] | outcome [6] | Potency [7] | Potency [8] | Potency [9] | Potency [10] | Potency [11]

Cc1cc(C(C)(C)C)c(O)c(C)c1CC1=NCCN1
inactive: Potency [1] | Potency [2] | outcome [3] | Potency [4] | Potency [5] | outcome [6] | Potency [7] | Potency [8] | Potency [9] | Potency [10] | Potency [11]

Cc1cc(C(C)(C)C)cc(C)c1CC1=NCCN1
inactive: Potency [1] | Potency [2] | outcome [3] | Potency [4] | Potency [5] | outcome [6] | Potency [7] | Potency [8] | Potency [9] | Potency [10] | Potency [11]

Cc1cnc(C(=O)NCCc2ccc(S(=O)(=O)NC(=O)NC3CCCCC3)cc2)cn1
inactive: Potency [1] | Potency [2] | outcome [3] | Potency [4] | Potency [5] | outcome [6] | Potency [7] | Potency [8] | Potency [9]

CC12CC3CC(C)(C1)CC(N)(C3)C2
inactive: Potency [1] | Potency [2] | outcome [3] | Potency [4] | Potency [5] | outcome [6] | Potency [7] | Potency [8] | Potency [9] | Potency [10] | Potency [11] | max response [14] 23.1% | Potency [13]
active: Potency [12] 11.2 µM and 39.8 µM

O=C1c2c(O)ccc(O)c2C(=O)c2c(NCCNCCO)ccc(NCCNCCO)c21
active: Potency [15] 22.4 µM and 20 µM

CN(CCOc1ccc(NS(C)(=O)=O)cc1)CCc1ccc(NS(C)(=O)=O)cc1
inactive: outcome [3] | Potency [5] | outcome [6] | Potency [9] | Potency [10] | Potency [11] | Potency [13]

COC(=O)Nc1nc2ccc(C(=O)c3cccs3)cc2[nH]1
inactive: Potency [2] | outcome [3] | Potency [5] | outcome [6] | Potency [7] | Potency [8] | Potency [10] | Potency [11]

CC1(C)O[C@H]2CC(=O)OC[C@]23[C@H]2CC[C@@]4(C)[C@H](c5ccoc5)OC(=O)[C@H]5O[C@]54[C@]2(C)C(=O)C[C@@H]13
inactive: Potency [2] | Potency [5] | outcome [6] | Potency [11]

CS(=O)(=O)CCNCc1ccc(-c2ccc3ncnc(Nc4ccc(OCc5cccc(F)c5)c(Cl)c4)c3c2)o1
inactive: Potency [5] | outcome [6] | Potency [9] | Potency [11] | Potency [12]
active: Potency [4] 33 µM

CC(=O)OCC(CCn1cnc2cnc(N)nc21)COC(C)=O
inactive: Potency [1] | outcome [3] | Potency [4] | Potency [5] | outcome [6] | Potency [9] | Potency [10] | Potency [11]

Cn1c(=O)c2[nH]cnc2n(C)c1=O
inactive: Potency [5] | outcome [6] | Potency [9] | Potency [10] | Potency [11] | Potency [13]

CN(C)C(=O)C(CCN1CCC(O)(c2ccc(Cl)cc2)CC1)(c1ccccc1)c1ccccc1
inactive: Potency [2] | outcome [3] | Potency [5] | outcome [6] | Potency [7] | Potency [8] | Potency [10] | Potency [11]

CCCCc1oc2ccccc2c1C(=O)c1cc(I)c(OCCN(CC)CC)c(I)c1
inactive: Potency [2] | outcome [3] | Potency [5] | outcome [6] | Potency [7] | Potency [8] | Potency [9] | Potency [10] | Potency [11] | Potency [12] | max response [14] 10.4% | Potency [13]

Cc1ccc(-c2cc(C(F)(F)F)nn2-c2ccc(S(N)(=O)=O)cc2)cc1
inactive: Potency [1] | Potency [2] | outcome [3] | Potency [9] | Potency [10] | Potency [11]

C[C@@H]1CC(=O)NN=C1c1ccc(NN=C(C#N)C#N)cc1
active: Potency [4] 18.6 µM | Potency [12] 15.8 µM
inactive: Potency [2] | Potency [5] | Potency [9] | Potency [11] | max response [14] -18.7% | Potency [13]

CC1(CN2CCC(n3c(=O)[nH]c4ccccc43)CC2)OCc2ccccc2-n2cccc21 (centres undefined)
inactive: Potency [2] | Potency [4] | Potency [5] | outcome [6] | Potency [9] | Potency [11]

CC(C)Cc1ccc(C(C)C(=O)O)cc1 (centres undefined)
inactive: outcome [3] | Potency [5] | outcome [6] | Potency [9] | Potency [13]

Fc1ccc([C@@H]2CCNC[C@H]2COc2ccc3c(c2)OCO3)cc1
inactive: Potency [2] | outcome [3] | Potency [5] | outcome [6] | Potency [7] | Potency [8] | Potency [9] | Potency [10] | Potency [11] | Potency [13]
